# Numbering of substitutions follows the chain as printed.
# Legend:
# Assay in all cases: PBM; 200 nM protein, PBS
# Details in all cases: dsDNA, one strand shown
# SHOX [1] = molecular target: SHOX (Homo sapiens, UniProt O15266 103-189)
# CRX [2] = molecular target: CRX (Homo sapiens, UniProt O43186 26-111)
# CRX [3] = molecular target: CRX (Homo sapiens, UniProt O43186 26-111, E42D)
# MSX2 [4] = molecular target: MSX2 (Homo sapiens, UniProt P35548 130-214, R199I)
# SHOX [5] = molecular target: SHOX (Homo sapiens, UniProt O15266 103-189, R173C)
# MSX2 [6] = molecular target: MSX2 (Homo sapiens, UniProt P35548 130-214)
# MSX2 [7] = molecular target: MSX2 (Homo sapiens, UniProt P35548 130-214, F161Y)
# CRX [8] = molecular target: CRX (Homo sapiens, UniProt O43186 26-111, R41L)
# NKX2-4 [9] = molecular target: T1, NKX2-4 (Homo sapiens, UniProt Q9H2Z4 175-261, P217L)
# T1 sequence: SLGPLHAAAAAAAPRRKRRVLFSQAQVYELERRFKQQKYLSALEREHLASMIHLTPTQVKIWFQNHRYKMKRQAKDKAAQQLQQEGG
# VENTX [10] = molecular target: T2, VENTX (Homo sapiens, UniProt O95231 78-163, R121Q)
# T2 sequence: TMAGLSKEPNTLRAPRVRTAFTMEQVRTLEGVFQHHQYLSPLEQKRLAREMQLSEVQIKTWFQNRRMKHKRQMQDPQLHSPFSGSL
# VENTX [11] = molecular target: T3, VENTX (Homo sapiens, UniProt O95231 78-163)
# T3 sequence: T2 sequence with Q44R
# NKX2-4 [12] = molecular target: T4, NKX2-4 (Homo sapiens, UniProt Q9H2Z4 175-261, T231S)
# T4 sequence: T1 sequence with L43P, T57S
# VENTX [13] = molecular target: T5, VENTX (Homo sapiens, UniProt O95231 78-163, Y115F)
# T5 sequence: T2 sequence with Y38F, Q44R
# NKX2-4 [14] = molecular target: T6, NKX2-4 (Homo sapiens, UniProt Q9H2Z4 175-261)
# T6 sequence: T1 sequence with L43P
# ALX1 [15] = molecular target: ALX1 (Homo sapiens, UniProt Q15699 118-204, L144V)
# ALX3 [16] = molecular target: ALX3 (Homo sapiens, UniProt O95076 139-225, N203Q)
# ALX1 [17] = molecular target: ALX1 (Homo sapiens, UniProt Q15699 118-204, L144R)
# ALX3 [18] = molecular target: ALX3 (Homo sapiens, UniProt O95076 139-225)
# NKX2-4 [19] = molecular target: T7, NKX2-4 (Homo sapiens, UniProt Q9H2Z4 175-261, R246Q)
# T7 sequence: T1 sequence with L43P, R72Q
# ALX3 [20] = molecular target: ALX3 (Homo sapiens, UniProt O95076 139-225, L168Q)
# ALX3 [21] = molecular target: ALX3 (Homo sapiens, UniProt O95076 139-225, L168V)
# ALX1 [22] = molecular target: ALX1 (Homo sapiens, UniProt Q15699 118-204)
# ALX3 [23] = molecular target: ALX3 (Homo sapiens, UniProt O95076 139-225, N203S)
# HOXD13 [24] = molecular target: HOXD13 (Homo sapiens, UniProt P35453 263-343, T313R)
# HOXD13 [25] = molecular target: HOXD13 (Homo sapiens, UniProt P35453 263-343)
# HOXD13 [26] = molecular target: HOXD13 (Homo sapiens, UniProt P35453 263-343, T313A)
# ALX4 [27] = molecular target: ALX4 (Homo sapiens, UniProt Q9H161 200-286)
# ALX4 [28] = molecular target: ALX4 (Homo sapiens, UniProt Q9H161 200-286, Q225E)
# Chain of ALX4 (Homo sapiens, UniProt Q9H161 200-286, Q225E) (Q9H161 200-286 Q225E): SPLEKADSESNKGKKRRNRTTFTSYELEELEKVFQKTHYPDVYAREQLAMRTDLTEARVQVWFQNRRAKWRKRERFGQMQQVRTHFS
# Chain of SHOX (Homo sapiens, UniProt O15266 103-189, R173C) (O15266 103-189 R173C): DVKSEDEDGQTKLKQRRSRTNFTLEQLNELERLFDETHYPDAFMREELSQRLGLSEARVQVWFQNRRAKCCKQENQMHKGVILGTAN
# Chain of SHOX (Homo sapiens, UniProt O15266 103-189) (O15266 103-189): as the sequence (O15266 103-189 R173C) above, with C71R counted along it
# Chain of CRX (Homo sapiens, UniProt O43186 26-111, E42D) (O43186 26-111 E42D): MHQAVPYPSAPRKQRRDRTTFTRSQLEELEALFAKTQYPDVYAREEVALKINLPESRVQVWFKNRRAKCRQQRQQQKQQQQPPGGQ
# Chain of CRX (Homo sapiens, UniProt O43186 26-111) (O43186 26-111): as the sequence (O43186 26-111 E42D) above, with D17E counted along it
# Chain of CRX (Homo sapiens, UniProt O43186 26-111, R41L) (O43186 26-111 R41L): as the sequence (O43186 26-111 E42D) above, with R16L, D17E counted along it
# Chain of MSX2 (Homo sapiens, UniProt P35548 130-214) (P35548 130-214): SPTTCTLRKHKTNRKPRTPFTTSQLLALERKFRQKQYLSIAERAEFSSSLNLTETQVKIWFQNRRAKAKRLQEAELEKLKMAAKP
# Chain of ALX4 (Homo sapiens, UniProt Q9H161 200-286) (Q9H161 200-286): as the sequence (Q9H161 200-286 Q225E) above, with E26Q counted along it
# Chain of ALX3 (Homo sapiens, UniProt O95076 139-225) (O95076 139-225): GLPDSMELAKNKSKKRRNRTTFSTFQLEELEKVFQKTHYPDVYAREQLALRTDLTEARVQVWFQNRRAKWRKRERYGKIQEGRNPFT
# Chain of ALX1 (Homo sapiens, UniProt Q15699 118-204, L144R) (Q15699 118-204 L144R): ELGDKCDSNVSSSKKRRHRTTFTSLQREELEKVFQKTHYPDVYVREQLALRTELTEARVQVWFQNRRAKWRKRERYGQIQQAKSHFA
# Chain of ALX3 (Homo sapiens, UniProt O95076 139-225, N203S) (O95076 139-225 N203S): as the sequence (O95076 139-225) above, with N65S counted along it
# Chain of ALX3 (Homo sapiens, UniProt O95076 139-225, L168V) (O95076 139-225 L168V): as the sequence (O95076 139-225) above, with L30V counted along it
# Chain of HOXD13 (Homo sapiens, UniProt P35453 263-343) (P35453 263-343): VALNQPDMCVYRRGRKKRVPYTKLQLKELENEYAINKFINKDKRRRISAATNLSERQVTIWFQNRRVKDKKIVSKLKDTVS
# Chain of ALX3 (Homo sapiens, UniProt O95076 139-225, L168Q) (O95076 139-225 L168Q): as the sequence (O95076 139-225) above, with L30Q counted along it
# Chain of MSX2 (Homo sapiens, UniProt P35548 130-214, R199I) (P35548 130-214 R199I): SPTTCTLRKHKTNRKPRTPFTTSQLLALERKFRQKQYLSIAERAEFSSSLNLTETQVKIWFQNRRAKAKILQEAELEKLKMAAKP
# Chain of ALX1 (Homo sapiens, UniProt Q15699 118-204) (Q15699 118-204): as the sequence (Q15699 118-204 L144R) above, with R27L counted along it
# Chain of MSX2 (Homo sapiens, UniProt P35548 130-214, F161Y) (P35548 130-214 F161Y): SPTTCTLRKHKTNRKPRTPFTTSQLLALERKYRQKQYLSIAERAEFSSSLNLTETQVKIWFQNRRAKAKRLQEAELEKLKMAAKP
# Chain of HOXD13 (Homo sapiens, UniProt P35453 263-343, T313R) (P35453 263-343 T313R): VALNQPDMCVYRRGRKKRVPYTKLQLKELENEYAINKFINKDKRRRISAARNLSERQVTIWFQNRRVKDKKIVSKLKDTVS
# Chain of ALX1 (Homo sapiens, UniProt Q15699 118-204, L144V) (Q15699 118-204 L144V): as the sequence (Q15699 118-204 L144R) above, with R27V counted along it
# Chain of ALX3 (Homo sapiens, UniProt O95076 139-225, N203Q) (O95076 139-225 N203Q): as the sequence (O95076 139-225) above, with N65Q counted along it
# Chain of HOXD13 (Homo sapiens, UniProt P35453 263-343, T313A) (P35453 263-343 T313A): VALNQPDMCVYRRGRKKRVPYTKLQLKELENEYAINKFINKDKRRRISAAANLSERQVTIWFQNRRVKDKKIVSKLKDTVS
sequence,measurement,setting,value
CCTGCCTC,binding signal,SHOX [1],"7.13 upbm affinity estimate (log intensity, higher = more binding, comparable within an allelic series)"
same,binding signal,CRX [2],"8.19 upbm affinity estimate (log intensity, higher = more binding, comparable within an allelic series)"
same,binding signal,CRX [3],"8.2 upbm affinity estimate (log intensity, higher = more binding, comparable within an allelic series)"
same,binding signal,MSX2 [4],"9.6 upbm affinity estimate (log intensity, higher = more binding, comparable within an allelic series)"
same,binding signal,SHOX [5],"7.13 upbm affinity estimate (log intensity, higher = more binding, comparable within an allelic series)"
same,binding signal,MSX2 [6],"9.51 upbm affinity estimate (log intensity, higher = more binding, comparable within an allelic series)"
same,binding signal,MSX2 [7],"9.51 upbm affinity estimate (log intensity, higher = more binding, comparable within an allelic series)"
same,binding signal,CRX [8],"8.18 upbm affinity estimate (log intensity, higher = more binding, comparable within an allelic series)"
GCCGTAGC,binding signal,SHOX [1],"6.96 upbm affinity estimate (log intensity, higher = more binding, comparable within an allelic series)"
same,binding signal,NKX2-4 [9],"9.17 upbm affinity estimate (log intensity, higher = more binding, comparable within an allelic series)"
same,binding signal,VENTX [10],"7.91 upbm affinity estimate (log intensity, higher = more binding, comparable within an allelic series)"
same,binding signal,VENTX [11],"7.82 upbm affinity estimate (log intensity, higher = more binding, comparable within an allelic series)"
same,binding signal,NKX2-4 [12],"9.15 upbm affinity estimate (log intensity, higher = more binding, comparable within an allelic series)"
same,binding signal,VENTX [13],"7.86 upbm affinity estimate (log intensity, higher = more binding, comparable within an allelic series)"
same,binding signal,NKX2-4 [14],"9.34 upbm affinity estimate (log intensity, higher = more binding, comparable within an allelic series)"
same,binding signal,ALX1 [15],"6.19 upbm affinity estimate (log intensity, higher = more binding, comparable within an allelic series)"
same,binding signal,ALX3 [16],"7.67 upbm affinity estimate (log intensity, higher = more binding, comparable within an allelic series)"
same,binding signal,SHOX [5],"7.22 upbm affinity estimate (log intensity, higher = more binding, comparable within an allelic series)"
same,binding signal,ALX1 [17],"6.26 upbm affinity estimate (log intensity, higher = more binding, comparable within an allelic series)"
same,binding signal,ALX3 [18],"7.55 upbm affinity estimate (log intensity, higher = more binding, comparable within an allelic series)"
same,binding signal,NKX2-4 [19],"9.33 upbm affinity estimate (log intensity, higher = more binding, comparable within an allelic series)"
same,binding signal,ALX3 [20],"7.74 upbm affinity estimate (log intensity, higher = more binding, comparable within an allelic series)"
same,binding signal,ALX3 [21],"7.76 upbm affinity estimate (log intensity, higher = more binding, comparable within an allelic series)"
same,binding signal,ALX1 [22],"6.18 upbm affinity estimate (log intensity, higher = more binding, comparable within an allelic series)"
same,binding signal,ALX3 [23],"7.68 upbm affinity estimate (log intensity, higher = more binding, comparable within an allelic series)"
GGCGGGCA,binding signal,SHOX [1],"7.13 upbm affinity estimate (log intensity, higher = more binding, comparable within an allelic series)"
same,binding signal,CRX [2],"8.31 upbm affinity estimate (log intensity, higher = more binding, comparable within an allelic series)"
same,binding signal,CRX [3],"8.21 upbm affinity estimate (log intensity, higher = more binding, comparable within an allelic series)"
same,binding signal,HOXD13 [24],"9.46 upbm affinity estimate (log intensity, higher = more binding, comparable within an allelic series)"
same,binding signal,SHOX [5],"7.15 upbm affinity estimate (log intensity, higher = more binding, comparable within an allelic series)"
same,binding signal,HOXD13 [25],"9.45 upbm affinity estimate (log intensity, higher = more binding, comparable within an allelic series)"
same,binding signal,HOXD13 [26],"9.59 upbm affinity estimate (log intensity, higher = more binding, comparable within an allelic series)"
same,binding signal,CRX [8],"8.39 upbm affinity estimate (log intensity, higher = more binding, comparable within an allelic series)"
ATATAGAG,binding signal,SHOX [1],"8.28 upbm affinity estimate (log intensity, higher = more binding, comparable within an allelic series)"
GCGCCCCC,binding signal,SHOX [1],"7.04 upbm affinity estimate (log intensity, higher = more binding, comparable within an allelic series)"
same,binding signal,VENTX [10],"8.12 upbm affinity estimate (log intensity, higher = more binding, comparable within an allelic series)"
same,binding signal,VENTX [11],"8.12 upbm affinity estimate (log intensity, higher = more binding, comparable within an allelic series)"
same,binding signal,ALX4 [27],"8.12 upbm affinity estimate (log intensity, higher = more binding, comparable within an allelic series)"
same,binding signal,VENTX [13],"8.06 upbm affinity estimate (log intensity, higher = more binding, comparable within an allelic series)"
same,binding signal,ALX4 [28],"8.14 upbm affinity estimate (log intensity, higher = more binding, comparable within an allelic series)"
same,binding signal,SHOX [5],"7.07 upbm affinity estimate (log intensity, higher = more binding, comparable within an allelic series)"

# — PMC11006913
